# In PubChem BioAssay (NCI):
# The panel holds about 83,000 compounds, 20% with a hit somewhere; the sample as a whole holds those more often.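 Assay: single dose, 48 h. Readout: percent growth (0 = no net growth; negative = cell death). Active: <10.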 A number with no mark means an inactive call. Calls of active or inactive are those of the source.
# Key:
# Test in all cases: NCI-60 one-dose screen, 48 h (100 = growth as untreated, 0 = no growth, -100 = all killed)
# [1] = tested on: DU-145 prostate; conditions: 10 µM unless noted
# [2] = tested on: K-562 leukemia; conditions: 10 µM unless noted
# [3] = tested on: MALME-3M melanoma; conditions: 10 µM unless noted
# [4] = tested on: MDA-MB-231 breast; conditions: 10 µM unless noted
# [5] = tested on: RXF 393 renal; conditions: 10 µM unless noted
# [6] = tested on: SF-268 CNS; conditions: 10 µM unless noted
# [7] = tested on: SF-295 CNS; conditions: 10 µM unless noted
# [8] = tested on: SF-539 CNS; conditions: 10 µM unless noted
# [9] = tested on: UACC-257 melanoma; conditions: 10 µM
# [10] = tested on: M14 melanoma; conditions: 10 µM unless noted
# [11] = tested on: HCT-15 colon; conditions: 10 µM unless noted
# [12] = tested on: HT29 colon; conditions: 10 µM unless noted
# [13] = tested on: SNB-75 CNS; conditions: 10 µM unless noted
# [14] = tested on: SNB-19 CNS; conditions: 10 µM unless noted
# [15] = tested on: U251 CNS; conditions: 10 µM unless noted
# [16] = tested on: PC-3 prostate; conditions: 10 µM unless noted
# [17] = tested on: SK-MEL-5 melanoma; conditions: 10 µM unless noted
# [18] = tested on: UACC-62 melanoma; conditions: 10 µM unless noted
# [19] = tested on: LOX IMVI melanoma; conditions: 10 µM unless noted
# [20] = tested on: SK-MEL-28 melanoma; conditions: 10 µM unless noted
Structure (SMILES),growth [1],growth [2],growth [3],growth [4],growth [5],growth [6],growth [7],growth [8],growth [9],growth [10],growth [11],growth [12],growth [13],growth [14],growth [15],growth [16],growth [17],growth [18],growth [19],growth [20]
COc1ccc(OC)c(-c2ccc(-c3ccccc3N)c3[nH]c4ccccc4c23)c1,89.6%,76.2%,85%,74.1%,98.2%,79.1%,99.4%,93.2%,85%,84.6%,88.3%,63.4%,89.7%,89.1%,77.9%,59%,79.4%,64.4%,84%,107%
COc1cc(-c2cc(/C=C3\CCCCC3=O)[nH]n2)cc(OC)c1OC,95.4%,79.4%,101%,94.6%,96.1%,96.8%,96.4%,103%,95%,101%,94.1%,100%,85.8%,97.5%,92.2%,89.2%,92.8%,106%,93.8%,114%
Nc1c(C(=O)Nc2ccccc2)sc2nc3c(cc12)CCC3,96.8%,35.4%,77.9%,80.7%,95.4%,94%,106%,80.2%,90.5%,69.7%,55.7%,88%,65.5%,85.1%,70.9%,81%,68.7%,69.8%,89.1%,80.4%
CC(C(=O)n1cc(-c2ccccc2)c(-c2ccccc2)c1)c1ccccc1 (stereo not given),113%,104%,108%,108%,112%,118%,91.9%,104%,95.3%,108%,112%,107%,92.9%,102%,91.1%,95.9%,99.1%,106%,97.8%,112%
COc1ccc(C(=O)c2cc(OC)c(OC)c(OC)c2)cc1/C=C/C(=O)c1ccc(OC)c(OC)c1,-4.98% (active),12.3%,56.6%,26.1%,29.3%,17%,-46.2% (active),-23.5% (active),49.1%,36.2%,12.8%,9.61% (active),22.9%,33.2%,25.5%,33.9%,21.5%,24.8%,10.9%,21.8%
Cc1cc(N/C=c2\sc3ncnn3c2=O)no1,93.7%,98.5%,87.3%,102%,113%,90.1%,99%,107%,105%,92.8%,94.6%,102%,91.3%,95.2%,105%,97.7%,99.2%,94%,97.3%,104%
CCCCCCCCCCCCCCCCC(Br)C(=O)O (stereo not given),116%,86.1%,98.3%,115%,105%,112%,93.8%,86.4%,110%,101%,83%,108%,86.5%,105%,102%,103%,103%,105%,106%,100%
Cc1ccc(Oc2nc3ccccc3cc2-c2nnc(Cn3c(COc4ccccc4)nc4ccccc43)o2)cc1,63.5%,-3.18% (active),72.5%,47.7%,60.3%,20.6%,92%,63.3%,94.6%,45.5%,17.5%,4.53% (active),54.9%,52.4%,43%,46.2%,80.5%,50.8%,19.6%,90.9%
CCNCc1ccncc1,108%,94.5%,101%,114%,112%,106%,102%,103%,96.3%,94.5%,104%,102%,92.5%,106%,94.9%,85.2%,102%,109%,93.6%,119%
Nc1c(C(=O)c2ccc(F)cc2)sc2nc3c(cc12)CCCC3,77.9%,25.8%,31.7%,85.7%,56%,87.4%,72.6%,95.3%,95%,71%,58.4%,66%,85.8%,95.4%,79.4%,80.7%,89.2%,75%,75.8%,76.8%
COc1ccc(/C=N/NC(=O)Cn2c(Cc3cccc4ccccc34)nc3ccccc32)cc1,105%,89.4%,92.4%,91.2%,109%,95.6%,88.9%,90.7%,99.4%,105%,95.7%,108%,102%,92.2%,99.7%,83.2%,96.1%,87.7%,88.3%,109%
CCCCNC(=O)NS(=O)(=O)c1ccc(N2N=C(c3ccc(C)cc3C)CC2c2ccc(OC)cc2)cc1 (stereo not given),92.4%,58.9%,108%,85.4%,82.6%,84.8%,41.6%,69.7%,72.5%,42.7%,47%,88%,85.4%,81.2%,44.9%,50.1%,55.6%,60%,56.2%,44.8%
N#Cc1ncc(-c2ccc(F)c(F)c2F)c(NC2CCCCCC2)n1,95.8%,76.8%,131%,67%,77.5%,66.6%,97.8%,93.7%,81.5%,97.8%,76.1%,95.6%,72.2%,78.6%,59.1%,75.7%,89.9%,71.2%,84.6%,94%
COc1ccc(/C=C/c2nc(N3CCOCC3)c3cc(F)c(F)cc3n2)cc1OC,53.5%,16.4%,42.3%,55.4%,48.6%,53.5%,19.3%,56.8%,20.5%,28%,36.3%,42.4%,54.8%,45.3%,41.5%,8.26% (active),-18.1% (active),41.1%,36.4%,52.4%
